Assay results reported in PubChem BioAssay AID2279 (Southern Research Specialized Biocontainment Screening …, 2010).
Measured potencies and affinities stand elsewhere. Activity calls are given as the source filed them. No rule for the calls is given here.

Assay: CCR5-tropic HIV-1 fusion blockers – cell-based, CCR5-tropic Env, dose response (AID 2279)
Details: CCR5-tropic HIV-1 Env, reporter read-out; series mostly up to 50 µM

outcome, inactive:
O=C(O)c1[nH]c2ccccc2c1C(c1ccccc1)c1c(C(=O)O)[nH]c2ccccc12
CN1C(=O)/C(=C/c2ccc(C(=O)Nc3ccc(O)cc3C(=O)O)cc2)SC1=S
COc1cc(/C=C2\C(=N)N3N=C(S(C)(=O)=O)SC3=NC2=O)ccc1OC(=O)c1ccco1
Cc1cccc(C)c1-n1cccc1/C=C1\SC(=S)N(c2cccc(C(=O)O)c2)C1=O
O=C(O)CSCC(=O)N(Cc1ccccc1)c1nc(-c2ccccc2)c(-c2ccccc2)s1
C=CCOc1ccc(C(c2c(C(=O)O)[nH]c3ccccc23)c2c(C(=O)O)[nH]c3ccccc23)cc1
COc1cccc(OCCOc2ccc(/C=C3\C(=N)N4N=C(S(C)(=O)=O)SC4=NC3=O)cc2OC)c1
O=C(O)c1ccc(Nc2nc(-c3cc4ccccc4oc3=O)cs2)cc1O
O=C(O)CN1C(=O)/C(=C\c2cc(Br)ccc2OCc2ccccc2Cl)SC1=S
CCOC(=O)C1=C(C)N=c2s/c(=C/c3ccc(OCC(=O)O)cc3)c(=O)n2C1c1ccc(SC)cc1 (stereo not given)
Cc1ccc(-c2nn(-c3ccccc3)cc2/C=C2\SC(=S)N(CC(=O)O)C2=O)cc1
COc1cccc(C2C3=C(N=c4s/c(=C\c5ccc(OCC(=O)O)cc5)c(=O)n42)c2ccccc2CC3)c1 (stereo not given)
CC(C)CS(=O)(=O)C1=NSC2=NC(=O)/C(=C\c3ccc(OC(=O)c4ccco4)cc3)C(=N)N21
CCS(=O)(=O)C1=NN2C(=N)/C(=C\c3ccc(OS(=O)(=O)c4ccccc4)c(OC)c3)C(=O)N=C2S1
COc1cc(/C=C2\C(=N)N3N=C(S(C)(=O)=O)SC3=NC2=O)ccc1OS(=O)(=O)c1ccccc1
O=C(CCCN1C(=O)/C(=C/c2cccs2)SC1=S)Nc1ccc(O)c(C(=O)O)c1
N#Cc1c(-c2ccccc2)nc(SCc2cccc(C(F)(F)F)c2)[nH]c1=O
Cc1cc(/C=c2\sc3nc4ccccc4n3c2=O)c(C)n1-c1ccc(C(=O)O)cc1
CC(/C=C1\SC(=S)N(c2ccc(C(=O)O)cc2)C1=O)=C\c1ccccc1
O=C(O)c1cc(-c2ccc(/C=C3\NC(=O)N(c4ccc(Cl)cc4)C3=O)o2)ccc1Cl
